Source: the supplement of paper PMC13380429

System: Vero E6 infected with SARS-CoV-2
Assay: inhibition of SARS-CoV-2 cytopathic effect; higher = more antiviral protection, active = above 15
Details: 48 h

Measured: inhibition of SARS-CoV-2 cytopathic effect

O=c1c(O)c(-c2ccc(O)c(O)c2)oc2cc(O)ccc12 [fisetin]
inactive: 1 nM 0.55% | 8.33 nM -1.12% | 100 nM 0.7% | 833.33 nM -0.95% | 10000 nM -1.68%

C[C@H](c1ccc2ccc(OC3CCC(C(F)(F)F)CC3)c(C(F)(F)F)c2c1)N1C2CCC1CC(C(=O)O)C2 (stereo not given in full) [autotaxin-modulator-1]
inactive: 1 nM -1.22% | 8.33 nM -0.49% | 100 nM 0.86% | 833.33 nM 0.12% | 10000 nM 1.02%

C=C1CC[C@H](O)C/C1=C/C=C1\CCC[C@]2(C)[C@@H]([C@H](C)CCCC(C)C)CC[C@@H]12 [cholecalciferol]
inactive: 1 nM -2.37% | 8.33 nM -2.07% | 100 nM -1.56% | 833.33 nM -2.03% | 10000 nM 0.91%

Cc1c(-c2ccccc2)oc2c(C(=O)OCCN3CCCCC3)cccc2c1=O [flavoxate]
inactive: 1 nM -1.05% | 8.33 nM 0.44% | 100 nM 0.93% | 833.33 nM -0.65% | 10000 nM 0.61%

CC(C)(C)C(=O)CN1C(=O)[C@H](NC(=O)Nc2cccc(C(=O)O)c2)CN(C2CCCCC2)c2ccccc21 [nastorazepide]
inactive: 1 nM -1.25% | 8.33 nM -0.99% | 100 nM 0.77% | 833.33 nM 0.71% | 10000 nM -1.1%

CN1C(=O)C(N2CCCCC2)S/C1=C\C(=O)O (stereo not given) [ozolinone]
inactive: 1 nM -4.09% | 8.33 nM 0.03% | 100 nM 4.18% | 833.33 nM 0.02% | 10000 nM -0.02%

CC[C@]1(O)C[C@H]2CN(CCc3c([nH]c4ccccc34)[C@@](C(=O)OC)(c3cc4c(cc3OC)N(C=O)[C@H]3[C@@](O)(C(=O)OC)[C@H](OC(C)=O)[C@]5(CC)C=CCN6CC[C@]43[C@@H]65)C2)C1 [Vincristine (sulfate)]
inactive: 1 nM -1.47% | 8.33 nM -1.12% | 100 nM 0.94% | 833.33 nM 0.14% | 10000 nM -0.29%

C[C@@H]1[C@H](O)[C@@H](C)/C=C/C=C/C=C/C=C/C=C/C=C/C=C/[C@H](O[C@@H]2O[C@H](C)[C@@H](O)[C@H](N)[C@@H]2O)C[C@@H]2O[C@](O)(C[C@@H](O)C[C@@H](O)[C@H](O)CC[C@@H](O)C[C@@H](O)CC(=O)O[C@H]1C)C[C@H](O)[C@H]2C(=O)O [amphotericin-b]
inactive: 1 nM -1.34% | 8.33 nM 0.44% | 100 nM -1.99% | 833.33 nM -0.45% | 10000 nM 3.31%

Cc1nccn1CCC(C(N)=O)(c1ccccc1)c1ccccc1 [imidafenacin]
inactive: 1 nM -0.4% | 8.33 nM -0.55% | 100 nM 1.32% | 833.33 nM 4.43% | 10000 nM 0.89%

O=C(/C=C/c1ccc(O)c(O)c1)O[C@H](Cc1ccc(O)c(O)c1)C(=O)O [rosmarinic-acid]
inactive: 1 nM 2.8% | 8.33 nM 3.5% | 100 nM 2.25% | 833.33 nM 3.06% | 10000 nM 3.05%

COC(=O)C1=C(C)N(C)C(C)=C(C(=O)OC)C1c1ccc(C(F)(F)F)cc1
inactive: 1 nM 1.98% | 8.33 nM -2.17% | 100 nM 0.85% | 833.33 nM 2.1% | 10000 nM 8.02%

Nc1ccc2cc3ccc(N)cc3nc2c1 [proflavine-hemisulfate]
inactive: 1 nM -1.46% | 8.33 nM -2.57% | 100 nM -0.42% | 833.33 nM 1.94% | 10000 nM -8.75%

C#C[C@]1(O)CC[C@H]2[C@@H]3CCc4cc(OC5CCCC5)ccc4[C@H]3CC[C@@]21C [quinestrol]
inactive: 1 nM -2.85% | 8.33 nM -1.33% | 100 nM -0.65% | 833.33 nM 0.63%
active: 10000 nM 15.7%

Cc1cc(N2CCCCC2)nc2ccccc12
inactive: 1 nM -1.33% | 8.33 nM 3.15% | 100 nM -0.88% | 833.33 nM 0.63% | 10000 nM 4.47%

CN1CCN(c2ccc3[nH]c(-c4ccc5[nH]c(-c6ccc(O)cc6)nc5c4)nc3c2)CC1 [pibenzimol]
inactive: 1 nM -0.58% | 8.33 nM -1.08% | 100 nM 1.05% | 833.33 nM 2.62% | 10000 nM 4.07%

CCCCN1[C@@H]2CC[C@H]1C[C@@H](OC(c1ccc(F)cc1)c1ccc(F)cc1)C2
active: 10000 nM 37%
inactive: 1 nM -4.04% | 8.33 nM 0.46% | 100 nM 3.9% | 833.33 nM 2.41%

Cn1c(=O)c2c(ncn2CC(=O)O)n(C)c1=O [acefylline]
inactive: 1 nM -0.43% | 8.33 nM 3.14% | 100 nM 12.4% | 833.33 nM 0.66% | 10000 nM 0.73%

C[C@@H](O)[C@H](N)C(=O)N1CCC[C@H]1C(=O)N1CCC[C@H]1C(=O)N[C@H](C(N)=O)[C@@H](C)O [rapastinel]
inactive: 1 nM -2.84% | 8.33 nM -5.74% | 100 nM 0.55% | 833.33 nM -1.01% | 10000 nM -0.06%
